# Sampled rows, rich in hits. Any-hit rate of the full collection: about 0.8%.
# APE1 inh: qHTS Assay for Inhibitors of the Human Apurinic/apyrimidinic Endonuclease 1 (APE1) | DNA repair nuclease/redox regulator APEX1 (Homo sapiens), P27695 | recombinant APE1, TAMRA/BHQ-2 abasic DNA cleavage fluorescence | Potency, µM (doses to about 65.8 µM), hits mostly inhibitors | 350,000 tested, 0.35% active | AID 2517, 2012; also: nearly all actives have a fitted effect of over 55% in size
# Target sequence (P27695 whole entry, looked up): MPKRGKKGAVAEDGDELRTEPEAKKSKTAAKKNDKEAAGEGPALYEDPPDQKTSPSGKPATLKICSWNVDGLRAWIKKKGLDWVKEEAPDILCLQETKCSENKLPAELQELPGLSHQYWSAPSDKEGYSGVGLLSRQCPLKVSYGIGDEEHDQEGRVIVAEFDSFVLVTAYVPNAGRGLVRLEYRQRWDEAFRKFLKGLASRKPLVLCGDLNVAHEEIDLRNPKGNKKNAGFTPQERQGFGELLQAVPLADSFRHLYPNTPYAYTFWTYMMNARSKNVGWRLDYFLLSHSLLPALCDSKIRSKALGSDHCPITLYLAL
#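 APE1 at 0.75 nM final was preincubated with compound 15 min at room temperature, then 50 nM double-stranded THF abasic-site substrate (5'-TAMRA/3'-BHQ-2) was added. Fluorescence (ex 525/em 598 nm) was read kinetically; third-minus-first read gave activity.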
# TDP1 inh: qHTS Assay for Inhibitors of Tyrosyl-DNA Phosphodiesterase (TDP1); Tyrosyl-DNA phosphodiesterase 1 (Homo sapiens), Q9NUW8; recombinant TDP1, AlphaScreen DNA substrate cleavage; Potency, µM (highest dose often 130 µM), actives largely listed as inhibitors; 350,000 tested, 0.28% active; AID 485290, 2010; also: nearly all actives have a fitted effect of over 40% in size
#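 Recombinant E. coli-expressed Tdp1 (1 nM) preincubated with compound 15 min at RT, then 5'-biotin/3'-phosphotyrosine-FITC DNA substrate (15 nM) added for 5 min. AlphaScreen beads (10 ug/ml) added, 10 min RT; tyrosine-FITC cleavage read as signal loss.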
# PGK inhibitor: qHTS Assay to Find Inhibitors of Phosphoglycerate Kinase | PGK/GAPDH coupled, Kinase-Glo luminescence, 60 min | Potency, µM (highest dose often 57.5 µM), usual class: inhibitors | 380,000 tested, 0.043% active; also: nearly all actives have a fitted effect of over 60% in size
# Target sequence (P07378 whole entry, looked up): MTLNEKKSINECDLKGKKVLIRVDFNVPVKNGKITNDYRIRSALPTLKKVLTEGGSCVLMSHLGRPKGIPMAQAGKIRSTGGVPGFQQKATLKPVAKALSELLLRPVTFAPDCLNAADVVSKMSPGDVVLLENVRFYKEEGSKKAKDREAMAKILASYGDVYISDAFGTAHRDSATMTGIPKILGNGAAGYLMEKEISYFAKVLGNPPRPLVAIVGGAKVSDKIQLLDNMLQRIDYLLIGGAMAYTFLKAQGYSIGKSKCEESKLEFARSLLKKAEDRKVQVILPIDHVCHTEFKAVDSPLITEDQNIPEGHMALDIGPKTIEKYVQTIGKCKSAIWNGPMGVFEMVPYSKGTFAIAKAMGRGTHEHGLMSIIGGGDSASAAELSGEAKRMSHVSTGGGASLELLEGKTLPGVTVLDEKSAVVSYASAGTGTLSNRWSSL
#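 Luminescent ATP detection (Kinase-Glo Plus) follows a 60-minute room-temperature incubation, with wells lacking PGK as controls. Buffer: 100 mM TEA (pH 7.6), 5 mM MgCl2, 0.01% Tween-20. Coupling enzyme GAPDH (100 nM final) supplies unstable 1,3-BPG in-well.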
# FEN1 inh: qHTS Assay for the Inhibitors of Human Flap endonuclease 1 (FEN1) | Potency, µM (highest dose often 114 µM), most hits filed as inhibitors | P39748 | AID 588795, 2011 | 390,000 tested, 0.35% active | Recombinant FEN1 flap cleavage, fluorescence, 15 min; also: nearly all actives have a fitted effect of over 65% in size
#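 Steps: FEN1 (10 nM) dispensed; compound added by pin tool; 15 min at room temperature; substrate added to 50 nM final; reads at 0 min and 15 min; data normalized and fitted (four-parameter Hill).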
# PI4K2A inh: qHTS for small molecular inhibitors of PI4K2A. purified PI4K2A, ADP-Glo luminescence, 1 h; stronger effect = lower value. AID 1346378, 2018. activity change, negative = inhibition, % at 76.9 µM. 420,000 tested, 0.13% active. Phosphatidylinositol 4-kinase type 2-alpha (Homo sapiens), Q9BTU6; in the data active = activity change below about -50%; inconclusive = mostly about -30% to -49%
#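 PI4K2A activity was measured by ADP-Glo luminescence: enzyme (4 ug/mL stock) and phosphatidylinositol (1.2 mM stock) in Tris pH 7.5/MgCl2/EGTA/Triton X-100 buffer were reacted with ATP (300 microM stock) for one hour at ambient temperature.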
# Tb PFK block: qHTS Assay to Find Inhibitors of T. brucei phosphofructokinase. T. brucei PFK, ADP-Glo luminescence. Potency, µM (doses to about 57.5 µM), hits mostly inhibitors. 330,000 tested, 0.17% active; also: nearly all actives have a fitted effect of over 60% in size
#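 PFK 1.25 nM, F6P 0.5 mM, ATP 0.1 mM, 0.1 M TEA pH 8.0, 5 mM MgCl2, 0.01% Tween20, 0.1% BSA; 45 min RT. ADP-Glo readout. qHTS titration up to 57 uM; curves fitted, compounds curve-classed.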
# A number is an active result; i = inactive; ? = inconclusive; nt = no result given; [ ] = another dose, or the depositor's remark. Unless noted, calls follow the shape of the dose curve; as a rule, active = well fitted curve in the direction sought with a large enough effect; inconclusive = small, poorly fitted or top-dose-only effect, or another doubt; inactive = no such curve, though single readings can be large; an effect the other way counts as inactive or inconclusive.
SMILES,APE1 inh,TDP1 inh,PGK inhibitor,FEN1 inh,PI4K2A inh,Tb PFK block
COC(=O)c1ccc(OCCOc2ccccc2C)cc1,i,79.4µM,i,i,i,i
COCCn1c(C)cc(C2=NNC(=Nc3ccccc3)SC2)c1C,i,i,i,i,-52,i
COCCc1ccccn1,nt,nt,nt,nt,i,nt
Cc1ccc(C)c(OCC(=O)Nc2cc(NC(=O)COc3cc(C)ccc3C)cc(C(=O)O)c2)c1,i,50.1µM,i,i,i,?
Cn1c2cc(S(C)=O)sc2c2cnn(Cc3cccc(O)c3)c(=O)c21 (configuration not stated),nt,i,nt,nt,nt,nt
CC(=O)Oc1ccc(C2(c3ccc(OC(C)=O)cc3)Oc3ccccc3NC2=O)cc1,nt,nt,nt,nt,i,nt
C=CCn1c(SCC(=O)NCC2CCCO2)nc2scc(-c3ccco3)c2c1=O (configuration not stated),?,50.1µM,i,i,i,?
O=C(COc1ccc2c(c1)CCC2)Nc1ccccn1,i,i,?,i,-62,i
CCOC(=O)c1cc2c(=O)n3ccccc3nc2n(Cc2ccco2)c1=NC(=O)c1ccc(Br)cc1,nt,i,i,35µM,i,nt
Cc1ccc(Oc2coc3cc(OC(=O)c4cccs4)ccc3c2=O)cc1,i,i,i,i,i,i
CCCC[n+]1c(/C=C/c2ccc(N(C)C)cc2)sc2ccccc21,nt,nt,nt,50µM,nt,nt
Cc1ccc(S(=O)(=O)NC(N)=NCCC[C@@H](N)C(=O)Nc2cc(C(F)(F)F)ccc2Cl)cc1,nt,i,nt,nt,nt,nt
Cc1cccc(N(C)C(=S)Oc2ccc3c(c2)C2CCC3C2)c1 (configuration not stated),nt,nt,nt,nt,i,nt
CC1(OC(=O)C2CCCC2)C(=O)C=C2C=C3CCCN3C=C2C1=O (configuration not stated),i[12.4 µM],i[12.3 µM],nt,nt,nt,nt
NC(=O)C1CCN(c2nc(-c3ccccc3Cl)cs2)CC1,i,nt,nt,nt,nt,nt
O=C1NC(c2ccccc2)(c2ccccc2)C(=O)N1COP(=O)(O)O,nt,nt,nt,nt,i,nt
Cc1ccnc(N=O)c1,i,nt,i,50µM,i,i
CC1CC(C)CN(C(=O)COC(=O)c2ccc([N+](=O)[O-])o2)C1 (configuration not stated),i,i,i,i,i,i
COc1cc2nc(N3CCCN(C)CC3)nc(NC3CCN(Cc4ccccc4)CC3)c2cc1OC,nt,nt,nt,18µM,i,nt
CC(C)CSC1=NSC2=NC(=O)/C(=C\c3coc4ccccc4c3=O)C(=N)N12,i,i,i,?,i,i
COc1ccc(NC(=O)C2CCCO2)cc1 (configuration not stated),?,i,i,i,i,i
CC(=O)Nc1cccc(/C(C)=N/Nc2ccc(S(=O)(=O)Nc3ccccc3C(=O)O)cc2[N+](=O)[O-])c1,nt,nt,i,79µM,i,nt
CCN(CC)C(=O)CC(c1ccc(OC)cc1)c1c(OC)cc(OC)c2c(-c3ccccc3)cc(=O)oc12 (configuration not stated),?,17.8µM,nt,i,nt,nt
COc1cc2nc(N3CCOCC3)nc(NC3CCN(Cc4ccccc4)CC3)c2cc1OC,nt,nt,nt,i,nt,nt
Cc1ccc(CNC(=O)C2CC3Cn4c(nc5cc6ccccc6cc54)C3N2C)o1 (configuration not stated),i,i,i,i,i,i
SMILES,APE1 inh,TDP1 inh,PGK inhibitor,FEN1 inh,PI4K2A inh,Tb PFK block
COc1cc(/C=N/NC(=O)c2cccnc2)ccc1OC(=O)c1ccc([N+](=O)[O-])cc1,i,45µM,i,i,i,i
CC(C)[C@H](NS(=O)(=O)c1cccc(Cl)c1)C(=O)OCC(=O)NC(=O)CN1CCCC1=O,13.4µM,25.1µM,i,i,i,?
COc1cc2nc(Cl)nc(N3CCN(C)CC3)c2cc1OC,i,i,nt,nt,nt,i
CC(=O)Nc1ccc(OCc2cccc(C3Nc4ccccc4C(=O)N3Cc3ccco3)c2)cc1 (configuration not stated),nt,i,nt,nt,nt,nt
O=C1c2ccccc2-c2onc3ccc(NCCCn4ccnc4)c1c23,28µM,i,i[11.5 µM],16µM,i,i
O=C(Nc1c(-c2ccc3c(c2)OCO3)[nH][nH]c1=O)c1ccccc1,nt,nt,nt,nt,-60,nt
Cc1nc2ccc(N)cc2s1,i,i,i,i,i,i
O=C(C[n+]1csc2ccccc21)c1ccc(O)c(O)c1,nt,nt,nt,50µM,nt,nt
Cc1ccc2oc(-c3cc(NC(=O)c4ccco4)ccc3Cl)nc2c1,nt,i[12.3 µM],i,79.4µM,i,nt
Cc1cc(NS(=O)(=O)c2ccc(NC(=O)c3cc4c(=O)n5ccccc5nc4s3)cc2)nc(C)n1,?,40µM,i,i,i,i
O=C(N/N=C/c1cccc(O)c1)c1ccccc1O,i,nt,i,i,i,i
c1ccc(C[n+]2csc3ccccc32)cc1,i,i,i,i,i,i
CN1C(=O)/C(=C/c2ccc(-c3ccccc3[N+](=O)[O-])o2)SC1=Nc1ccc(Cl)c(C(=O)O)c1,i,i,i,45µM,i,i
COC(=O)Cc1ccc2sc(-c3ccccc3)nc2c1,?,i,i,i,-62,i
O=C(O)Cc1ccc2sc(-c3ccccc3)nc2c1,i,i,i,i,-67,i
O=c1c(C(c2ccc(O)cc2)c2c(O)nc3n(c2=O)CCS3)c(O)nc2n1CCS2,i,?,i,i,?,?
CCc1nnc(NC(=O)C2CC(=O)N(C3CCCCC3)C2)s1 (configuration not stated),i,22µM,i,i,i,i
Cc1ccccc1-c1nc(N2CCOCC2)c2ccccc2n1,8.9µM,nt,nt,nt,nt,nt
Cc1ccc(C(c2c(O)nc3n(c2=O)CCS3)c2c(O)nc3n(c2=O)CCS3)cc1,?,i,i,i,-52.2,i
CC(C)Oc1ccc(C(=O)N/N=C/c2ccc(-c3ccc(S(=O)(=O)Nc4ncccn4)cc3)o2)cc1,i,nt,i,79.4µM,i,i
N#C/C(=C\c1ccc(-c2ccc(C(=O)O)cc2)o1)c1nc2ccccc2[nH]1,?,i[12.3 µM],i,45µM,i,i
CCOC(=O)c1ccc(OCCOc2cccc(C)c2)cc1,i,50.1µM,i,i,i,i
Cc1nnc(SCC(=O)NCc2ccco2)[nH]c1=O,25µM,nt,i,i,i,i
Cc1cc2c(s1)c1cnn(Cc3ccccc3F)c(=O)c1n2C(C)C,nt,i,nt,nt,nt,nt
COc1ccccc1N=c1oc2cc(O)ccc2cc1C(=O)NCC1CCCO1 (configuration not stated),i,i,i,i,i,i
CCC(=O)NC(c1ccc(Br)o1)c1cc(Cl)c2cccnc2c1O (configuration not stated),nt,i,nt,nt,nt,nt

# Screens (PubChem)
